For 15 compounds, growth results are on record in PubChem BioAssay (NCI).

The panel holds about 83,000 compounds, 20% with a hit somewhere; the sample as a whole holds those more often.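 Interpretation: 100, growth as untreated; towards 0, rising growth inhibition; 0, no net growth; 0 to -100, cell death. Compounds scoring below 10 were considered active.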 Unmarked numbers belong to inactive results. Calls of active or inactive are those of the source.

Holding throughout (assay): NCI-60 one-dose screen, 48 h (100 = growth as untreated, 0 = no growth, -100 = all killed)
Holding throughout (details): 10 µM unless noted

The test system of assay [1] is RPMI-8226 leukemia.
Assay [2] has as its system OVCAR-8 ovarian.
Assay [3] concerns OVCAR-5 ovarian.
The test system of assay [4] is OVCAR-4 ovarian.
In assay [5] the test system is SK-OV-3 ovarian.
The test system of assay [6] is IGROV1 ovarian.
Assay [7] relates to HS 578T breast.
The test system of assay [8] is NCI/ADR-RES ovarian.
In assay [9] the test system is T-47D breast.
The subject of assay [10] is BT-549 breast.
Assay [11] deals with MDA-MB-435 melanoma.
Assay [12] has as its system SW-620 colon.
In assay [13] the test system is MCF7 breast.
Assay [14] has as its system HCT-116 colon.
The subject of assay [15] is HCC-2998 colon.
Assay [16] concerns KM12 colon.
Assay [17] has as its system OVCAR-3 ovarian.

Consider `O=c1cc(-c2ccccc2)nc2sc(-c3c[nH]c4ccc(Br)cc34)nn12`, for which the growth in assay [1] is 112%; in assay [2], 106%; in [3], 100%; in assay [4], 105%; in assay [5] it was 110%; in assay [6] it was 98.9%. Also, the growth was 113% in [7]; 101% in assay [8]; 75.2% in [9]; 108% in assay [10]; 101% in [11]; 105% in [12]. The growth in assay [13] is 67.9%; in assay [14] it was 103%; in assay [15], 109%; in assay [16] it was 103%.
`O=C1Nc2ccc(Cl)cc2/C1=C/c1ccc(OCc2ccc(F)cc2)cc1`: the growth is 69.8% in assay [1]; 98.5% in [2]; 94% in assay [3]; 97.5% in assay [4]; 101% in [5]; 100% in assay [6]. For the same compound, the growth in assay [7] was 101%; in assay [8], 80.5%; in [9], 102%; in [10], 107%; in assay [11], 93%; in [12], 102%. The growth in [13] is 84.6%; in assay [14], 88.5%; in [15], 102%; in assay [16], 98.8%.
Take `N#C/C(=C\c1ccc(-c2ccc(F)cc2)o1)C(=O)Nc1ncc(Cc2ccc(Cl)cc2Cl)s1`: the growth in [1] was 25.3%; in assay [2] it was 6.14% (active); in [3], 26%; in assay [4] it was -40.3% (active); in assay [5] it was 107%; in assay [6], -1.72% (active). The growth in [7] is 10.7%; in assay [8], 6.32% (active); in [9], -5.01% (active); in [10] it was -15.8% (active); in assay [11] it was -20.4% (active); in assay [12], -67.1% (active). For the same compound, the growth in assay [13] is -5.46% (active); in assay [14], -61.4% (active); in [15], 79.8%; in assay [16], 13.4%.
Consider `COc1ccc(-c2no[n+]([O-])c2Nc2ccccc2Br)cc1`, for which the growth is 93.7% in [1]; 90.3% in [2]; 108% in assay [3]; 101% in assay [4]; 94.3% in assay [5]; 85.4% in [6]. For the same compound, the growth was 88.9% in assay [7]; 94.9% in assay [8]; 80% in assay [9]; 113% in assay [10]; 107% in [11]; 101% in assay [12]. Besides, the growth in assay [13] was 84.9%; in [14], 93.7%; in assay [15] it was 111%; in assay [16], 101%.
With `Cc1occc1-c1nc2s/c(=C\c3cn(-c4ccccc4)nc3-c3ccccc3)c(=O)n2n1`, the growth in assay [1] was 99.1%; in assay [2] it was 101%; in [3], 99.5%; in assay [4] it was 97%; in [5], 113%; in assay [6] it was -96.2% (active). Moreover, the growth in assay [7] is 105%; in assay [8], 97.9%; in [9] it was 95.2%; in assay [10] it was 97.7%; in assay [11], 98.9%; in [12], 97.5%. Also, the growth in assay [13] is 91.9%; in assay [14], 98.7%; in [15], 101%; in assay [16], 102%.
Regarding `CS(=O)c1nccc(-c2c(-c3ccc(F)c(OCc4ccccc4)c3)nc3sccn23)n1` (stereo not given), the growth is 60.6% in [1]; 96.1% in assay [2]; 104% in [3]; 102% in assay [4]; 114% in [5]; 68.7% in [6]. Moreover, the growth in [7] is 101%; in assay [8], 102%; in assay [9] it was -11.6% (active); in assay [10], 109%; in assay [11], 104%; in assay [12], 87.9%. For the same compound, the growth in assay [13] was -44.7% (active); in [14], 63.6%; in assay [15] it was 50.4%; in assay [16] it was 77%.
As to `COc1cc2c3c(n(CCCNC4CCC4)c(=O)c2cc1OC)-c1cc2c(cc1C3=O)OCO2`, the growth was -39.1% (active) in assay [1]; -49.8% (active) in assay [2]; -72.4% (active) in assay [3]; -57.9% (active) in assay [4]; 23.4% in assay [5]; -53.3% (active) in [6]. Besides, the growth in assay [7] was 84.1%; in assay [8], -32.4% (active); in [9] it was 53.5%; in assay [10], 76%; in assay [11], -65.7% (active); in [12], -15.4% (active). Moreover, the growth was -71.5% (active) in assay [13], -48.4% (active) in assay [14], -89.3% (active) in assay [15] and 38.7% in assay [16].
Consider `COC(=O)[C@@]1(C)CC[C@]2(C)CC[C@]3(C)C(=CC(=O)[C@@H]4[C@@]5(C)Cc6c(n(CC#CCN7CCN(C)CC7)c7ccccc67)C(C)(C)[C@@H]5CC[C@]43C)[C@@H]2C1`, for which the growth in assay [1] was 69.5%; in [2], 93.8%; in assay [3], 86.7%; in [4], 89.7%; in assay [5], 122%; in [6], 89%. The growth in assay [7] is 88.1%; in assay [8] it was 86.5%; in assay [9], 84.8%; in assay [10], 90.5%; in [11] it was 40.3%; in assay [12], -63.4% (active). The growth in [13] was -32.4% (active); in assay [14] it was -28.7% (active); in assay [16], 52.8%.
For `COc1cc2c3c(n(CCCN4CCCCC4)c(=O)c2cc1OC)-c1cc2c(cc1C3=O)OCO2`, the growth is -47.3% (active) in [1]; -63.6% (active) in [2]; -96.1% (active) in assay [3]; -74.1% (active) in [4]; 46% in assay [5]; -68.7% (active) in assay [6]. Further, the growth was -51.2% (active) in assay [7]; -62% (active) in assay [8]; -64.6% (active) in [9]; -59.7% (active) in assay [10]; -81.4% (active) in [11]; -92.5% (active) in assay [12]. Further, the growth in [13] was -75.5% (active); in assay [14] it was -71.9% (active); in [15], -86.8% (active); in assay [16] it was -85.4% (active).
Turning to `CS(=O)c1nccc(-c2c(-c3ccc(F)c(OCCc4ccccc4)c3)nc3sccn23)n1` (stereo not given), the growth was 55.8% in assay [1]; 93% in [2]; 111% in [3]; 102% in assay [4]; 102% in assay [5]; 17.7% in assay [6]. Moreover, the growth was 99.8% in assay [7]; 108% in [8]; 15.2% in assay [9]; 120% in assay [10]; 111% in assay [11]; 80.5% in assay [12]. Moreover, the growth is -1.77% (active) in [13], 63.2% in assay [14], 58.6% in assay [15] and 89.2% in [16].
For `C=CCn1c(SCC(=O)Nc2cccc(C(=O)/C=C/c3ccc(C)cc3)c2)nc2ccccc2c1=O`, the growth is 27.1% in assay [1]; 82.1% in assay [2]; 101% in [3]; 84.9% in assay [4]; 95.8% in [6]; 101% in [7]. The growth is 84.5% in [8]; 67.3% in assay [9]; 122% in assay [10]; 68.6% in assay [11]; 67.5% in assay [12]; 26.5% in assay [13]. Also, the growth in assay [14] is 13.7%; in assay [15] it was 87.2%; in assay [16] it was 74.5%.
Take `CNC(=O)c1cc(Oc2ccc3nc(NC(=O)c4ccc(CN5CCN(C)CC5)c(C(F)(F)F)c4)sc3c2)ccn1`: the growth in [1] was 19.6%; in [2] it was 73.8%; in assay [3], 80.7%; in assay [4] it was 52.4%; in assay [5], 87.1%; in assay [6] it was 80.1%. Further, the growth in [7] is 52.9%; in [8] it was 78%; in [9], 38%; in assay [12] it was 11.4%; in assay [13] it was 28.9%; in assay [14] it was 31.7%. The growth in assay [15] is 70.5%; in assay [16], 46.8%.
In the case of `CS(=O)(=O)c1nccc(-c2c(-c3ccc(F)c(OCc4ccc(F)cc4)c3)nc3sccn23)n1`, the growth is 38.8% in [1]; 92.1% in assay [2]; 97% in [3]; 99.1% in assay [4]; 82.1% in [6]; 85.4% in [7]. Also, the growth was 98% in [8]; -18.7% (active) in [9]; 69.8% in assay [10]; 97.3% in [11]; 88.2% in [12]; -6.26% (active) in assay [13]. Further, the growth in assay [14] is 90.2%; in assay [15] it was -63.6% (active); in assay [16], 41.5%.
For `C#CCOc1ccc(/C=N/Nc2nc(-c3cc(Cl)ccc3Cl)cs2)cc1`, the growth in [1] is 76.8%; in [2], 93.5%; in assay [3], 99.5%; in assay [4], 52.8%; in assay [6], 64.4%; in [7] it was 98.3%. In addition, the growth in assay [8] was 95%; in assay [9] it was 37.4%; in assay [11] it was 102%; in [12] it was 93.9%; in assay [13] it was 9.62% (active); in assay [14], 86.6%. Further, the growth was 95.8% in assay [15] and 72.5% in assay [16].
For `CC(=O)Nc1nc2c(s1)C1=CC[C@H]3[C@@H]4CC[C@H](C(C)=O)[C@@]4(C)CC[C@@H]3[C@@]1(C)CC2`, the growth in assay [2] was 78.6%; in assay [3], 80.6%; in assay [4], 80.5%; in assay [5], 59.9%; in assay [17] it was 74.8%; in assay [7], 33.8%. In addition, the growth in assay [8] is 81.6%; in [9], 68%; in [10] it was 62.3%; in assay [12], 82.3%; in assay [13], 20.6%; in assay [14], 60.4%. In addition, the growth in [16] is 47.7%.
